The subject of assay [1] is Wnt5a (protein binding on small-molecule microarray). As to the kind of experiment: Wnt5a binders on small-molecule microarray, primary screen, biophysical, 635/667 nm fluorescence (AID 1142).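 Note: fluorescence read at 667 nm with signal to noise per printed feature.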 Particulars: 635 nm fluorescence, higher = more signal.
A short description of assay [2]: cell viability in Huh7 cells, primary screen, cytotoxicity control for HCV replication inhibitor project, CellTiter-Glo luminescence, basal, 48 h (AID 1143).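 Note: Huh7 hepatoma cells carrying a hepatitis C replication reporter with no stimulus; test concentration not given here.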 Particulars: Huh7 HCV replicon, higher = more signal, called active from +8 up or from −8 down. Background: ATP-based viability assays read luminescence as a measure of living cells.
Assay [3] is described as follows: P. aeruginosa biofilm formation inhibitors, primary screen, PAO1 strain, BacTiter-Glo luminescence, LB-PBS (AID 1144). To be noted: 12 h, higher = more signal.
Assay [4] is described as follows: CREB reporter modulators without forskolin, primary screen, cell-based, PC12, CRE-LacZ reporter, unstimulated (AID 1145). Particulars: no forskolin, luminescence, 4.5 h, higher = more signal, called active from +8 up or from −8 down.
Assay [5] can be described thus: CREB reporter modulators under forskolin, primary screen, cell-based, PC12, CRE-LacZ reporter, forskolin-stimulated (AID 1146).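 Note: PC12 cells with 6xCRE LacZ reporter stimulated by forskolin 10 µM; beta-galactosidase reporter signal reflecting CREB driven transcription.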 Particulars: luminescence, 4.5 h, higher = more signal, called active from +8 up or from −8 down.
The target of assay [6] is Streptavidin (Streptomyces avidinii) (UniProt P22629). In words: streptavidin binders on small-molecule microarray, primary screen, artefact control for SMM compound annotation, biophysical, 635/667 nm fluorescence (AID 1147).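 Note: signal reflects streptavidin binding to arrayed compounds as a control protein.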 Particulars: streptavidin binding, higher = more signal.
Sequence of Streptavidin (Streptomyces avidinii) (P22629 whole entry, looked up): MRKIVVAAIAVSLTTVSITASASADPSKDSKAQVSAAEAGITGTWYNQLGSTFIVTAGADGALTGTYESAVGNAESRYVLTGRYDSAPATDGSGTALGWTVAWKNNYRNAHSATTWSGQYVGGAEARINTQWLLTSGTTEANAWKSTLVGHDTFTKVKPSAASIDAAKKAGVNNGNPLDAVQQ
Assay [7] in a line: small-molecule binders of probe aInhba, primary screen, biochemical, small-molecule microarray, 635/667 nm fluorescence (AID 1148).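 Note: score merges 667nm spot fluorescence with signal-to-noise for antibody binding to printed compounds.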 To be noted: higher = more signal.
The target in assay [8] is Torsin-1A (Homo sapiens) (UniProt O14656). In words: torsin A binders from cell lysate, primary screen, small-molecule microarray, wild-type, 635/667 nm (AID 1149). To be noted: COS7 hTOR1A-WT lysate, 635 nm fluorescence, higher = more signal.
Sequence of Torsin-1A (Homo sapiens) (O14656 whole entry, looked up): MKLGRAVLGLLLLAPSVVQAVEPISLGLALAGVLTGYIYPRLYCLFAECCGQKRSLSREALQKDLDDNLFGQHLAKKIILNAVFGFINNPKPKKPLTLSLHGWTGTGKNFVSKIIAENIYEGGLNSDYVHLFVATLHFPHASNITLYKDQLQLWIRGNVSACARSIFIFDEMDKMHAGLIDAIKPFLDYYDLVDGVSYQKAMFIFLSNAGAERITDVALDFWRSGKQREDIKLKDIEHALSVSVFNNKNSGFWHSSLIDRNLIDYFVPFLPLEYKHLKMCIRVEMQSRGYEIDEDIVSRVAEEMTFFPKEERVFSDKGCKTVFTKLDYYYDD
For assay [9] the target is unchanged. In words: small-molecule binders of mutant TOR1A in lysate, primary screen, cell lysate, small-molecule microarray, COS7 lysate, 635/667 nm fluorescence (AID 1150).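 Note: score pools 667 nm emission and signal to noise measuring lysate protein binding.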 To be noted: COS7 hTOR1A mutant lysate, 635 nm fluorescence, higher = more signal.
Assay [10] deals with Sonic hedgehog protein (Shh). As to the kind of experiment: small-molecule binders of Shh protein, primary screen, biochemical, small-molecule microarray, 635/667 nm fluorescence (AID 1151).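 Note: Shh protein binding to compounds spotted on small-molecule microarray slides; score combines spot fluorescence intensity with signal-to-noise across triplicate slides.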 To be noted: small-molecule microarray binding, 635 nm fluorescence; higher = more signal.

Activity calls are given as the source filed them. Unless noted, the rule behind the calls is not given here.

With `Cc1ccccc1C(O)C1C=CC2C(=O)N(c3ccccc3)C(=O)C2N1Nc1ccccc1` (stereo not given), the composite z-score in assay [1] was 0.719; in [6], 1.65; in [7] it was 0.182; in the assay with Torsin-1A (Homo sapiens) [8], -0.241; with Torsin-1A (Homo sapiens) [9] it was 0.191; in assay [10] it was 0.442. Also, the z-score is -0.383 (inactive) in assay [2], -1.18 (inactive) in assay [3], 0.0501 (inactive) in assay [4] and 0.0163 (inactive) in assay [5].
`COC(=O)[C@@]1(Cc2ccc(F)cc2)[C@H]2c3cc(C(=O)N(C)C)n(CCc4ccc(O)c(O)c4)c3C[C@H]2CN1C(=O)c1ccccc1`: the composite z-score in [1] is 0.643; in [6], 0.365; in assay [7], 0.528; with Torsin-1A (Homo sapiens) [8], 0.411; with Torsin-1A (Homo sapiens) [9], 0.92; in assay [10] it was -1.67. Also, the z-score is 0.395 (inactive) in assay [2], -0.0598 (inactive) in assay [3], 0.387 (inactive) in assay [4] and 1.4 (inactive) in assay [5].
For the compound `Cc1ccc(S[C@]2(C(=O)NC3CC3)CC(=O)N(C(C)C)[C@@H]2c2ccc(CO)cc2I)cc1`, the composite z-score in assay [1] was -0.385; in [6], -0.677; in assay [7], -0.394; with Torsin-1A (Homo sapiens) [8], 0.778; in the assay with Torsin-1A (Homo sapiens) [9] it was 0.652; in assay [10], 0.677. The z-score was -4.82 (inactive) in assay [2], -1.21 (inactive) in assay [3], 0.299 (inactive) in assay [4] and 1.42 (inactive) in [5].
Consider `COc1ccc([Si](C)(C)[C@H]2[C@H](CC(=O)N3Cc4ccccc4C[C@H]3CO)O[C@@]3(C(=O)N(C)c4c(Br)cc(C)cc43)[C@@H]2C)cc1`, for which the composite z-score in assay [1] was 0.144; in [6] it was 0.298; in assay [7], -0.0087; with Torsin-1A (Homo sapiens) [8], 0.573; with Torsin-1A (Homo sapiens) [9], 0.435; in assay [10], 2.11. Moreover, the z-score in assay [2] was -7.74 (inactive); in assay [3] it was -0.324 (inactive); in assay [4], 7.68 (inactive); in [5], -1.29 (inactive).
On to `CN1C(=O)[C@@H]2[C@@H](CC(COc3ccccc3)=C3[C@@H](CCc4ccccc4)OB(O)C[C@@H]32)C1=O`, for which the composite z-score in assay [1] is 0.0305; in assay [6] it was -0.156; in [7], -0.128; with Torsin-1A (Homo sapiens) [8] it was 0.179; in the assay with Torsin-1A (Homo sapiens) [9] it was 0.0191; in assay [10] it was 0.394. The z-score in assay [2] was -0.706 (inactive); in assay [3], 0.32 (inactive); in assay [4], 1.76 (inactive); in assay [5] it was 0.89 (inactive).
For the compound `C=C(CCCC)/C(=C/C[C@H](OC(C)=O)c1cccc(OCCO)c1)c1cnc2ccccc2c1`, the composite z-score was 0.0596 in assay [1]; 0.247 in [6]; -0.208 in [7]; -0.268 with Torsin-1A (Homo sapiens) [8]; -0.348 with Torsin-1A (Homo sapiens) [9]; 0.477 in [10]. Also, the z-score in assay [2] was -0.717 (inactive); in assay [3], 0.768 (inactive); in assay [4], 7.36 (inactive); in assay [5] it was -0.134 (inactive).
On to `CN(C)c1ccc(C(O)C2C=CC3C(=O)N(Cc4ccccc4)C(=O)C3N2n2cnnc2)cc1` (stereo not given), for which the composite z-score in assay [1] is -0.347; in assay [6] it was 0.143; in assay [7] it was -0.149; with Torsin-1A (Homo sapiens) [8], 0.131; with Torsin-1A (Homo sapiens) [9] it was -0.243; in assay [10] it was -0.11. Also, the z-score was 0.166 (inactive) in assay [2], -1.85 (inactive) in assay [3], -1.09 (inactive) in assay [4] and -0.607 (inactive) in assay [5].
On to `COc1ccc([Si](C)(C)[C@H]2[C@H](CC(=O)N3Cc4ccccc4C[C@H]3CO)O[C@@]3(C(=O)N(C)c4ccccc43)[C@@H]2C)cc1`, for which the composite z-score in assay [1] amounted to 0.26; in assay [6], 0.783; in assay [7], 0.0342; with Torsin-1A (Homo sapiens) [8], 1.28; with Torsin-1A (Homo sapiens) [9] it was 1.91; in assay [10] it was 2.07. Besides, the z-score in assay [2] was -7.33 (inactive); in assay [3], 0.458 (inactive); in [4], 5.61 (inactive); in [5], -1.92 (inactive).
With `CC(C)C[C@H]1NC(=O)C([C@@H](C)OCc2ccccc2)NC(=O)[C@@]23C(=O)N[C@@H](Cc4ccccc4)C2[C@H](C)[C@@]2(C)O[C@H]2C3/C=C/C/C=C\CNC1=O` (stereo not given in full), the composite z-score in assay [1] is 0.0872; in assay [6], 0.0874; in assay [7], 0.242; with Torsin-1A (Homo sapiens) [8], -0.125; with Torsin-1A (Homo sapiens) [9], 0.519; in assay [10] it was 1.62. In addition, the z-score in assay [2] was -1.63 (inactive); in [3], 0.727 (inactive); in assay [4], 0.839 (inactive); in assay [5] it was -0.566 (inactive).
In the case of `COC(=O)C(CC#Cc1ccc2c(c1)[C@]1(C(=O)N2)[C@H](c2ccccc2OCCO)N2[C@H](c3ccccc3)[C@H](c3ccccc3)OC(=O)[C@H]2[C@@H]1C(=O)N1CCc2cc(OC)c(OC)cc2C1)C(=O)OC`, the composite z-score was 0.237 in [1]; 1.11 in [6]; -0.138 in assay [7]; 0.757 with Torsin-1A (Homo sapiens) [8]; 0.674 with Torsin-1A (Homo sapiens) [9]; 1.82 in assay [10]. The z-score in assay [2] was -3.09 (inactive); in assay [3] it was -0.888 (inactive); in [4], -0.0515 (inactive); in [5] it was 0.509 (inactive).
Regarding `C=CCN1Cc2ccccc2[C@H]2OC(c3ccc(OCCCO)cc3)=N[C@@]2(CCS(=O)(=O)c2ccccc2)C1=O`, the composite z-score in assay [1] is 1.07; in assay [6], 0.22; in [7], 0.275; with Torsin-1A (Homo sapiens) [8], 0.695; with Torsin-1A (Homo sapiens) [9], 1.26; in assay [10], 1.28. In addition, the z-score is -2.3 (inactive) in [2], 0.477 (inactive) in [3], 1.44 (inactive) in assay [4] and -1.27 (inactive) in assay [5].

For the origin of these results see PubChem BioAssay.
